Molecules are shown by their SMILES. In all, about 200,000 compounds went through this assay and about 18,000 (9%) were called active. This excerpt belongs to a sample that is enriched for actives. A number with no mark means an inactive call. Cut-off read from the data, not from the text of the source: active = inhibition above about 50%; inactive = the rest.

A short description of this experiment: antileishmanial activity against promastigotes – primary screen (AID 1063).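 Note: promastigotes grown with compound for 44 hours at 28 °C.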 The following applies: Leishmania major promastigotes, resazurin fluorescence viability; at 10 µM; active compounds read high. A general note: Alamar Blue is a resazurin reagent that responds to reducing activity.
For the molecule `N#CC1=C(N)OC2=C(C(=O)CCC2)C1C1CC=CCC1` (configuration not stated), the inhibition (as a rule, the drop in the measured response relative to a control, in per cent) is 4.1%.
`Cc1ccccc1NC(=O)CSC1=NCCN1`: the inhibition was -2.55%.
With `O=C(Nc1ccccc1C(=O)N1CCOCC1)c1ccc(Cl)cc1` the figure was 1.24%.
For the molecule `O=C(NCc1ccccc1)C1CCCN(c2nc3ccsc3c(=O)s2)C1` (configuration not stated), the inhibition was -5.75%.
In the case of `CC(C)CCC(C)NC(=O)c1ccc2nccnc2c1` (configuration not stated), the inhibition is 11.2%.
To `COc1ccccc1C(c1nnnn1CC1CCCO1)N1CCN(c2ccccc2)CC1` (configuration not stated) belongs 6.1%; to `C=CCNCCCCOc1ccccc1`, 34.8%; to `S=c1[nH]nc(-c2cccs2)n1/N=C/c1cccs1`, -14.7%.
To `CCOc1ccc(NC(=O)CN(C)CC(=O)NC(C)c2ccccc2)cc1OCC` (configuration not stated) belongs -1.35%; to `COc1ccc(C2=NN(C(=O)CCC(=O)O)C(c3cccs3)C2)cc1OC` (configuration not stated), -5.57%; to `Clc1ccc(-c2nc3ccccn3c2CN2CCSCC2)cc1`, 77.4% (active).
With `Cc1ccc(NC(=S)N(CCN2CCCCC2)Cc2ccco2)cc1C` the figure was 13.2%.
For the molecule `CCOc1ccc(S(=O)(=O)N(CC(=O)NCC(F)(F)F)Cc2ccco2)cc1`, the inhibition is -5.48%.
For the molecule `CN1C(=O)/C(=N/OC(=O)c2ccccc2Br)c2ccccc21`, the inhibition is -16.5%.
With `CCOC(=O)C1(C)NC(c2ccco2)C2C(=O)N(c3ccccc3)C(=O)C21` (configuration not stated) the figure was -8.75%; with `CC(=O)Oc1ccc(C(=O)Nc2nccs2)cc1`, -7.34%; with `CCOc1ccc(Br)cc1CSC(=N)N`, 33.2%.
Consider `O=C(C(=O)N1CCc2ccccc2C1)c1c[nH]c2ccccc12`, for which the inhibition is 4.91%.
To `Cc1nnsc1C(=O)N/N=C/c1cccc(C(F)(F)F)c1` belongs 12.3%; to `COC(=O)c1nc2ccccc2s1`, -8.95%; to `COCCCNC(=S)NC(=O)c1ccc([N+](=O)[O-])cc1`, -8.2%.
With `CCCn1nc(C(=O)Nc2ccc3nc(C)sc3c2)c2ccccc2c1=O` the figure was 80.4% (active); with `COCC(C)NCc1cc(Br)ccc1OC` (configuration not stated), -1.49%.
`CCOCCCNC(=O)C(NC(=O)Cc1c[nH]c2ccccc12)c1ccc(OC)cc1` (configuration not stated): the inhibition was -7.71%.
Take `CCOC(=O)c1csc(NC(=O)c2ccc(S(=O)(=O)N3CCCC3)cc2)n1`: the inhibition is 0.83%.
To `COc1cccc(/C=N/NC(=O)c2[nH]nc3c2CCc2ccccc2-3)c1O` belongs 98% (active); to `Cc1n[nH]c(=O)n1-c1ccc(C(C)C)cc1`, -3.84%.
With `CCCCN(CC)CCCNC(=O)CS(=O)(=O)Cc1nc(-c2cccc(OC)c2)oc1C` the figure was 72.4% (active); with `Cc1c(NC(=O)CSc2cccc3cccnc23)c(=O)n(-c2ccccc2)n1C`, 44.5%.
With `S=C1Nc2cc(Cl)ccc2Sc2ccccc21` the figure was -5.54%.
Regarding `COc1ccc(C(C[N+](=O)[O-])n2nc(C)cc2C)cc1` (configuration not stated), the inhibition was 100% (active).
With `CCC(=O)c1ccc(N2CCN(C(=O)c3cc([N+](=O)[O-])ccc3F)CC2)c(F)c1` the figure was 12.8%; with `CC(=O)OC(COc1ccc(F)cc1)Cn1cnc2ccccc21` (configuration not stated), -0.28%.
As for `COc1ccc2ccccc2c1CNc1nnnn1C`, the inhibition is 1.31%.
To `CCCOCC(O)CC(CC)C(=O)NNC(=S)Nc1ccccc1` (configuration not stated) belongs -2.02%; to `COc1ccccc1CC(=O)Nc1ccc(F)cc1F`, -6.42%.
`CC1CCCN(S(=O)(=O)c2ccc(N(C(=O)c3cnccn3)C(C(=O)NC3CCCCC3)c3cccs3)cc2)C1` (configuration not stated): the inhibition was 69.2% (active).
To `CSC1=N/C(=C\c2ccc3c(c2)OCO3)C(=O)S1` belongs 17.7%; to `Cc1c(C(=O)Nc2cccc(-c3nnc4n3CCCCC4)c2)oc2ccccc12`, 27.1%; to `CC(C)(C)NC(=O)NC(=O)COC(=O)Cc1c(F)cccc1Cl`, 2.42%.
For `CCOC(=O)c1c(C)[nH]c2c1-c1ccccc1C(=O)C2=O`, the inhibition is 100% (active).
Take `CN1CCN(S(=O)(=O)c2cccc(C(=O)N3CCc4ccccc43)c2)CC1`: the inhibition is 7%.
As for `O=C(Nc1ccccc1Cl)/C(Cl)=C(\Cl)S(=O)c1ccccc1` (configuration not stated), the inhibition was 101% (active).
Regarding `CCOc1cccc(SCc2noc(C(=O)NC(C)C)c2C(=O)O)c1`, the inhibition is -11.1%.
With `Cc1cc(OCCN2CCCC2)ccc1C(C)C` the figure was 96.4% (active); with `C/C(=N/O)c1ccc(N2C(=O)C3C4C=CC(C3C2=O)C2C3C(=O)N(c5ccc(/C(C)=N/O)cc5)C(=O)C3C42)cc1` (configuration not stated), -0.53%; with `CCN(CC)c1ccc2c(Nc3ccccc3)c(C=O)c(=O)oc2c1`, -4.13%.
To `CCCCNC(=S)N/N=C1\CCCCc2ccccc21` belongs 97.5% (active); to `Cc1cc([N+](=O)[O-])ccc1NCc1cccc([N+](=O)[O-])c1`, -1.47%.
With `CC1CCN(C(=S)c2cccc(O)c2)CC1` the figure was 0.69%; with `CCN(CC(=O)NCCc1ccccc1)S(=O)(=O)c1ccc(C)cc1`, 48%.
Turning to `O=C(c1ccc(Cl)c([N+](=O)[O-])c1)N1CCN(c2ccccc2)CC1`, the inhibition was -0.23%.
With `O=C1OCC2=C1C(c1ccccc1)CC(=O)N2c1cccc(F)c1` (configuration not stated) the figure was 7.11%; with `COC(=O)c1sc2ncccc2c1OCc1ccc(Cl)cc1Cl`, -2.34%.
In the case of `Cc1cccc(C)c1OCC(=O)NC(Cc1c[nH]c2ccccc12)C(=O)O` (configuration not stated), the inhibition is -3.57%.
With `COC(=O)c1ccc(Oc2nc(Nc3ccc(F)cc3)nc(N3CCCC3)n2)cc1` the figure was 2.39%.
On to `CCC(C)(C)n1nnnc1C(c1cccs1)N1CCN(Cc2ccccc2)CC1` (configuration not stated), for which the inhibition is 50.4% (active).
Regarding `CC1(c2cccc([N+](=O)[O-])c2)CC(C)(C)N(C(=O)c2ccccc2)c2ccccc21` (configuration not stated), the inhibition is 22.4%.
Regarding `CCC(C)c1ccc(NC(=S)NCc2ccccn2)cc1` (configuration not stated), the inhibition is -0.38%.
To `CCOC(=O)CNC(=O)CSc1ccc2nnc(-c3cccnc3)n2n1` belongs 4.24%.
With `CN(C)CC(O)COc1ccc(C(C)(C)c2ccc(OCC(O)CN(C)C)cc2)cc1` (configuration not stated) the figure was 100% (active); with `OC(COc1ccccc1)Cn1cc(Br)cn1` (configuration not stated), -7.06%.

The values above are taken from PubChem BioAssay AID1063 (University of Pittsburgh Molecular Library Screening Center, 2008).
